Compound activity as filed in PubChem.
Sampled rows, rich in hits. Any-hit rate of the full collection: about 3.8%.
ERa SRC1 inh: ER-alpha (human) coactivator binding inhibition | inhibition, % at 25.6 µM | TR-FRET ER-alpha LBD / SRC-1 peptide, estradiol-bound | 86,000 compounds, 1.7% hits; in the data active = inhibition above about 50%;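 note: 0% = receptor plus peptide control and 100% = peptide only without receptor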
Smad3 inh: inhibitors of human Smad3 transcription factor binding. 88,000 compounds, 0.29% hits. P84022. inhibition, % at 25 µM. TR-FRET Smad3/Dy647-FoxH1 peptide binding, europium anti-His;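 active = compounds that reduce the energy-transfer binding signal between the protein and its labelled peptide by more than half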;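 note: 0% = Smad3 plus labelled peptide maximal FRET and 100% = peptide-only background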
ERa SRC1 pot: enhances coactivator binding to human estrogen receptor alpha. P03372. TR-FRET ERalpha-LBD/SRC-Cy5 coactivator binding, 2 h; 100 = basal binding, no effect. coactivator binding (% of control), % at 25.6 µM. 86,000 compounds, 1.3% hits. AID 639; in the data active = activity above about 200%;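 note: binding measured in presence of low estradiol as agonist stimulus; 0% = peptide alone without receptor and 100% = receptor with peptide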
ERb coact inh: blocks coactivator binding to human estrogen receptor beta; TR-FRET ER-beta LBD / SRC1-Cy5 peptide binding; receptor agonist-loaded with 1 µM estradiol; inhibition, % at 25.6 µM; AID 633; Q92731; 86,000 compounds, 1.3% hits;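 active = compounds whose percent inhibition of the receptor-coactivator binding signal exceeds about 50% in the single-dose screen, limit read from the data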;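 note: 0% = receptor plus peptide wells without compound and 100% = peptide-only wells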
Target sequence (Q92731 whole entry, looked up, the tested form may be a part): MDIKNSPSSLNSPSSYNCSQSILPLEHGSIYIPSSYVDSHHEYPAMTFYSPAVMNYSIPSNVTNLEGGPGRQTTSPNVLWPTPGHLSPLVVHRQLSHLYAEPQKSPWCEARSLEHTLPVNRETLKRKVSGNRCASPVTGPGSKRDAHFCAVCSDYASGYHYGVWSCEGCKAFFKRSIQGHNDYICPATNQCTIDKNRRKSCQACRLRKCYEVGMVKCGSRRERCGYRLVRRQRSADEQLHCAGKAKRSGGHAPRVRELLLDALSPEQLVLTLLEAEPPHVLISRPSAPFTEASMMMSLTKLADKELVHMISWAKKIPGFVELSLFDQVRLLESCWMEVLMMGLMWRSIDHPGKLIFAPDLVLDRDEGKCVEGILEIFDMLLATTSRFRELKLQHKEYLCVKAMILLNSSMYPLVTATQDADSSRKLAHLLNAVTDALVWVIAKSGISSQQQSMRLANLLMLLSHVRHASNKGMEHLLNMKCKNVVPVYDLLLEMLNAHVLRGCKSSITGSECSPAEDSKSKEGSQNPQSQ
Calb biofilm kill: kills Candida albicans biofilms | C. albicans biofilm + clotrimazole, Alamar Blue | 85,000 compounds, 0.14% hits | inhibition, % at 6 µM;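 active = inhibition above 20%; inactive = inhibition below 20%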;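 note: preformed 24 hr biofilms exposed to compound for 48 hr; 0% = biofilm without compound and 100% = blank killed by clotrimazole plus chlorhexidine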
Numbers without * were called inactive; [ ] = dose if it differs, or a comment.

CCOC(=O)N1CCN(C(=O)C2CCN(S(=O)(=O)CC)CC2)CC1 was read as ERa SRC1 inh 0, Smad3 inh -6, ERa SRC1 pot 238*[fluorescence artefact?], ERb coact inh -4 and Calb biofilm kill 6.
`COC(=O)Cn1c(CCC(=O)O)ccc1-c1ccccc1` gave ERa SRC1 inh -7, Smad3 inh 2, ERa SRC1 pot 97, ERb coact inh -2 and Calb biofilm kill 31*.
Screening CC1CCCC(C)N1C(=O)Nc1cccc(Cl)c1 (centres undefined) returned ERa SRC1 inh 22, Smad3 inh 3, ERa SRC1 pot 84, ERb coact inh 53* and Calb biofilm kill 3.
`COc1ccc(NC(=O)c2ocnc2C)cc1OC` gave ERa SRC1 inh -5, Smad3 inh 3, ERa SRC1 pot 111, ERb coact inh -6 and Calb biofilm kill 6.
Cc1onc(-c2ccccc2)c1C(=O)OCC(=O)Nc1ccc2c(c1)OCO2 was read as ERa SRC1 inh -6, Smad3 inh -1, ERa SRC1 pot 124, ERb coact inh -4 and Calb biofilm kill 0.
For O=C(O)CCCc1ccc2ccc3ccccc3c2c1 the results were Smad3 inh -4.
CC(C)=CCNc1ncnc2c1c(C#N)cn2[C@H]1O[C@H](CO)[C@@H](O)[C@@H]1O was read as Smad3 inh -8.
`CN(c1ccccc1C(=O)O)S(=O)(=O)c1ccc2c3c(cccc13)C(=O)N2` gave ERa SRC1 inh 57*, Smad3 inh -4, ERa SRC1 pot 31, ERb coact inh 62* and Calb biofilm kill -2.
Screening Cc1ccc(C)c(NC(=O)Cn2nc(C)c3ccccc3c2=O)c1 returned ERa SRC1 inh 18, Smad3 inh 4, ERa SRC1 pot 296*[fluorescence artefact?], ERb coact inh 3 and Calb biofilm kill 10.
COc1ccc(NC(C)=O)cc1NC(=O)CN1CCN(S(=O)(=O)c2ccc(C(C)C)cc2)CC1 was read as ERa SRC1 inh -4, Smad3 inh -12, ERa SRC1 pot 249*[fluorescence artefact?], ERb coact inh 46 and Calb biofilm kill 2.
Screening N=C1C(c2nc3ccccc3[nH]2)=C(O)CN1c1ccc(CC(=O)O)cc1 returned ERa SRC1 inh 25, Smad3 inh -10, ERa SRC1 pot 52, ERb coact inh 58* and Calb biofilm kill -1.
For CC(=O)[C@H]([C@@H](c1ccccc1)N1CCOCC1)N1CCOCC1 the results were Smad3 inh 17.
For COc1cccc(-c2nc(CS(=O)(=O)CC(=O)Nc3cc(C)ccc3C)c(C)o2)c1 the results were ERa SRC1 inh 16, Smad3 inh -6, ERa SRC1 pot 214*[fluorescence artefact?], ERb coact inh 12 and Calb biofilm kill 8.
For COC(=O)CSc1nc2c(c(-c3ccc(C)o3)c1C#N)CCCC2 the results were ERa SRC1 inh 1, Smad3 inh 3, ERa SRC1 pot 95, ERb coact inh 2 and Calb biofilm kill -3.
`Cc1noc(C)c1COC(=O)CCCc1c[nH]c2ccccc12` gave ERa SRC1 inh 27, Smad3 inh 12, ERa SRC1 pot 87, ERb coact inh 37 and Calb biofilm kill 8.
COc1ccc2c(c1)[nH]c1c(=O)n(CCCn3ccnc3)cnc12 was read as ERa SRC1 inh -6, Smad3 inh 11, ERa SRC1 pot 79, ERb coact inh 31 and Calb biofilm kill 4.
`COc1ccc(N=C2NC(=O)S/C2=C\c2ccc(N(C)C)cc2)cc1` gave ERa SRC1 inh 54*, Smad3 inh -1, ERa SRC1 pot 37, ERb coact inh 52* and Calb biofilm kill 0.
Screening [N-]=[N+]=N[C@@H]1[C@@H](O)[C@H](CO)O[C@@H]1n1cnc2c(N)ncnc21 returned Smad3 inh 8.
For c1cc(-c2nc3ccccc3o2)nc(-c2nc3ccccc3o2)c1 the results were ERa SRC1 inh 12, Smad3 inh 8, ERa SRC1 pot 248*, ERb coact inh 29 and Calb biofilm kill 6.
For Cn1cnc([N+](=O)[O-])c1Sc1nc(N)nc2c1ncn2[C@@H]1C[C@H](O)[C@@H](CO)O1 the results were Smad3 inh 8.
Screening N=C1C(c2nc3ccccc3[nH]2)=C(O)CN1c1ccccc1 returned ERa SRC1 inh 0, Smad3 inh 1, ERa SRC1 pot 124, ERb coact inh 0 and Calb biofilm kill 1.
For COc1cccc2[nH]c3c(N4CCC(C)CC4)ncnc3c12 the results were ERa SRC1 inh 37, Smad3 inh 3, ERa SRC1 pot 61, ERb coact inh 50*[fluorescence artefact?] and Calb biofilm kill 9.
CN(C)CCNS(=O)(=O)N(C)C was read as Smad3 inh 2.
`COCCNC(=O)C1CC(=O)N(c2ccc(F)c(Cl)c2)C1` (centres undefined) gave ERa SRC1 inh -4, Smad3 inh -4, ERa SRC1 pot 105, ERb coact inh 4 and Calb biofilm kill 10.
Screening COc1ccc(/C=C/C(O)=C2/C(=O)N(C)C3(C)CC2c2ccccc2O3)cc1 (centres undefined) returned ERa SRC1 inh 63*, Smad3 inh 14, ERa SRC1 pot 95, ERb coact inh 27 and Calb biofilm kill 2.
C[C@H](NC(=O)c1ccc(Cl)c(Cl)c1)c1ccc(-c2ccccc2)cc1 was read as Smad3 inh -4.
For COC(=O)c1ccc(CSc2ncnc3ccccc23)o1 the results were ERa SRC1 inh -6, Smad3 inh 2, ERa SRC1 pot 116, ERb coact inh -10 and Calb biofilm kill 2.
Cc1cc(C(=O)CSc2nnc(-c3ccccc3F)o2)c(C)n1Cc1cccs1 was read as ERa SRC1 inh 6, Smad3 inh -1, ERa SRC1 pot 309*, ERb coact inh 20 and Calb biofilm kill 5.
Screening O=C1c2ccccc2C(O)(O)[C@@]1(O)[C@]1(O)C(=O)c2ccccc2C1(O)O returned Smad3 inh 17.
COCc1cc(=O)n2c(-c3ccc(C)cc3)n[nH]c2n1 was read as ERa SRC1 inh 45, Smad3 inh 1, ERa SRC1 pot 55, ERb coact inh 60* and Calb biofilm kill 7.
N/C(=N/O)c1cn([C@H]2O[C@@H](CO)[C@H](O)[C@H]2O)c2ncnc(NO)c12 was read as Smad3 inh 20.
Screening Cc1ccc(S(=O)(=O)Oc2cc(N)c3c(n2)CCC3)cc1 returned Smad3 inh 8.
CCc1cc2ccc(OC)cc2nc1SCC(=O)Nc1cc(C)on1 was read as ERa SRC1 inh 24, Smad3 inh -14, ERa SRC1 pot 205*, ERb coact inh 25 and Calb biofilm kill -5.
Screening CCn1c(CCCc2nc3c([nH]2)c(=O)n(C)c(=O)n3C)nc2c1c(=O)n(C)c(=O)n2C returned Smad3 inh 7.
Screening COc1ccc(NC(=O)Cc2nn(C)c(=O)c3ccccc23)c2ncccc12 returned ERa SRC1 inh -5, Smad3 inh 4, ERa SRC1 pot 217*, ERb coact inh 17 and Calb biofilm kill 9.
`CN(Cc1ccccc1)Cn1ccnc1` gave Smad3 inh 4.
